Laboratory results from PubChem BioAssay (EPA / NIEHS).
Values joined by “and” are separate entries in the source; they are usually repeats but may differ in a detail not shown here. Equal entries are not always repeated. More than one record can exist for a structure, and the calls need not agree. Active and inactive are the calls of the source. The calls were made as follows: active = hit-call score of the fitted dose curve at least 0.9, where 1 is the maximum; inactive = score below 0.9.

What follows are compounds tested on CD38, CD38 (gene 952) (assay: BSK_SAg_CD38: BioMAP Diversity Plus: SAg Assay for CD38 Biomarker Activity (AID 2283087)). Conditions: primary human HUVEC with PBMC; actives raise or lower the signal.
Method: BSK_SAg is a cell-based, multiplexed-readout assay that uses umbilical vein endothelium and peripheral blood mononuclear cells, a human vascular primary cell co-culture, with measurements taken at 24 hours after chemical dosing in a 96-well plate.BSK_SAg_CD38 is one of 10 assay component(s) measured or calculated from the BSK_SAg assay. It is designed to make measurements of enzyme-linked immunosorbent assay, a form of binding reporter, as detected with fluorescence intensity signals by Enzyme-linked immunosorbent assay technology.Data from the assay component BSK_SAg_CD38 was analyzed into 1 assay endpoint. This assay endpoint, BSK_SAg_CD38, was analyzed with bidirectional fitting relative to DMSO as the negative control and baseline of activity. Using a type of binding reporter, gain or loss-of-signal activity can be used to understand changes in the signaling as they relate to the gene CD38. Furthermore, this assay endpoint can be referred to as a primary readout, because this assay has produced multiple assay endpoints where this one serves a signaling function. To generalize the intended target to other relatable targets, this assay endpoint is annotated to the cytokine intended target family, where the subfamily is other cytokine.
The levels of cell surface (or secreted, indicated by the prefix "s") biomarker endpoints were measured by ELISA. Overt cytotoxicity to cells in confluent adherent cultures (all systems other than the BT system) was assessed by measuring total protein levels using sulforhodamine B (SRB) staining in parallel cultures at the time of biomarker measurements, indicated as SRB endpoints. For proliferation assays for adherent cell types, individual cell types are cultured at sub-confluence and relative cell numbers quantified by SRB staining at time points optimized for each system (48 h: 3C and CASM3C systems; 72 h: BT and HDF3CGF systems; 96 h: SAg system). SRB was performed by staining cells with 0.1% SRB after fixation with 10% TCA and reading wells at 560 nm.Viability and proliferation of PBMC (T cells) was quantified by Alamar Blue reduction for the SAg and BT systems. For PBMC viability (referred to as PBMC Cytotoxicity within the assay endpoint names), cells were plated (75,000/well in a 96-well plate) and then chemical samples added for 1 h before addition of activators, SEB and TSST-1 (20 ng/mL final concentration each). Cells were incubated for 90 h. Then, Alamar Blue (20 uL/well) (Invitrogen, Cat DAL1100) was added for 6 h, and the plates were read with a fluorescence microplate reader at 546/580 nm (excitation/emission). For PBMC proliferation, cells were plated and activated as above but incubated for only 16 h prior to addition of Alamar Blue. Plates were read after 6 h.

SMILES	outcome	AC50
COC(=O)C(C)Oc1ccc(Oc2ccc(Cl)cc2Cl)cc1 (stereo not given)	inactive	10.9 µM (active)
CN(C)C(=S)SSC(=S)N(C)C		26.8 µM (active)
CC(C)C1(C)N=C(c2nc3ccccc3cc2C(=O)O)NC1=O (stereo not given)	inactive	
CCCCC(CC)COC(=O)c1ccccc1C(=O)OCC(CC)CCCC (stereo not given)		7.36 µM (active)
CCOP(=S)(OCC)SCn1c(=O)oc2cc(Cl)ccc21		30.4 µM (active)
CCOC(=O)C(Cl)Cc1cc(-n2nc(C)n(C(F)F)c2=O)c(F)cc1Cl (stereo not given)	inactive	
COC(=O)N(OC)c1ccccc1COc1ccn(-c2ccc(Cl)cc2)n1		5.43 µM (active)
COP(N)(=O)SC (stereo not given)	inactive	
CS/C(C)=N/OC(=O)N(C)SN(C)C(=O)O/N=C(\C)SC		26.4 µM (active)
CC(C)(C)c1ccc(CSc2cnn(C(C)(C)C)c(=O)c2Cl)cc1		2.4 µM (active)
COc1nc(C)nc(NC(=O)NS(=O)(=O)c2ccccc2Cl)n1	inactive	
Fc1ccc(Oc2ccnc3cc(Cl)cc(Cl)c23)cc1		25.1 µM (active)
CNC(=S)S		13.7 µM (active)
CC(Oc1ccc(Cl)cc1Cl)C(=O)O (stereo not given)	inactive	
Oc1ccccc1-c1ccccc1	inactive	
Cc1c(F)c(F)c(COC(=O)C2C(/C=C(\Cl)C(F)(F)F)C2(C)C)c(F)c1F (stereo not given)		9.52 µM (active)
C=CCC1=C(C)[C@@H](OC(=O)[C@@H]2[C@@H](C=C(C)C)C2(C)C)CC1=O		33.1 µM (active)
O=C(O)c1nc(Cl)ccc1Cl	inactive	
COP(=S)(OC)Oc1nc(Cl)c(Cl)cc1Cl	inactive	
CC(C)Oc1cc(-n2nc(C(C)(C)C)oc2=O)c(Cl)cc1Cl		28.7 µM (active)

SMILES	outcome	AC50
COc1ccc(C(c2ccc(OC)cc2)C(Cl)(Cl)Cl)cc1		14.9 µM (active)
COc1nc(NC(C)C)nc(NC(C)C)n1	inactive	
CCCCNC(=O)OCC#CI		21.4 µM (active) and 17.4 µM (active)
O=C(O)COc1nc(Cl)c(Cl)cc1Cl	inactive	
OC(c1ccc(Cl)cc1)(c1cncnc1)c1ccccc1Cl (stereo not given)		20 µM (active)
COc1nc(C)nc(NC(=O)NS(=O)(=O)c2ccccc2CCC(F)(F)F)n1	inactive	
Cc1cc(Cl)ccc1OCC(=O)O	inactive	
CC1COC(Cn2cncn2)(c2ccc(Oc3ccc(Cl)cc3)cc2Cl)O1 (stereo not given)		19.4 µM (active)
CON(C)C(=O)Nc1ccc(Cl)c(Cl)c1	inactive	
C=CC1(C)OC(=O)N(c2cc(Cl)cc(Cl)c2)C1=O (stereo not given)	inactive	
CCNc1nc(Cl)nc(NCC)n1	inactive	
CCCCOC(=O)c1ccccc1C(=O)OCCCC	inactive	
CCON=C(CC)C1=C(O)CC(c2c(C)cc(C)cc2C)CC1=O (stereo not given)	inactive	
CCOC(=O)CC(SP(=S)(OC)OC)C(=O)OCC (stereo not given)	inactive	
N#Cc1nn(-c2c(Cl)cc(C(F)(F)F)cc2Cl)c(N)c1S(=O)C(F)(F)F (stereo not given)		29.7 µM (active)
Cc1ccc(-c2c(Cl)nc(C#N)n2S(=O)(=O)N(C)C)cc1		22.5 µM (active)
CCNc1nc(Cl)nc(NC(C)C)n1	inactive	
N#CC(CCc1ccc(Cl)cc1)(Cn1cncn1)c1ccccc1 (stereo not given)	inactive	
CCCCNC(=O)n1c(NC(=O)OC)nc2ccccc21	inactive	
